Records with an inconclusive call do not appear. A call without a number means that no potency is given here. Activity calls are given as the source filed them. Calls come from the whole dose curve; as a rule, active = well fitted inhibition curve with a large enough effect; inconclusive = small, poorly fitted or top-dose-only effect; inactive = flat fitted curve, though single readings scatter.
Potency is the fitted concentration of half-maximal effect.

In the assay the target is Voltage-gated inwardly rectifying potassium channel KCNH2 (Homo sapiens) (UniProt Q12809). Description: qHTS Assay for Small Molecule Inhibitors of the Human hERG Channel Activity (AID 588834).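 Note: lower thallium flux fluorescence means stronger hERG block; nearly all actives have a fitted effect of over 50% in size.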 The conditions noted are these: U2OS BacMam hERG, FluxOR thallium flux fluorescence; series mostly up to 46.1 µM. The source says: NIH Chemical Genomics Center [NCGC]
Voltage-gated inwardly rectifying potassium channel KCNH2 (Homo sapiens), sequence (Q12809 whole entry, looked up): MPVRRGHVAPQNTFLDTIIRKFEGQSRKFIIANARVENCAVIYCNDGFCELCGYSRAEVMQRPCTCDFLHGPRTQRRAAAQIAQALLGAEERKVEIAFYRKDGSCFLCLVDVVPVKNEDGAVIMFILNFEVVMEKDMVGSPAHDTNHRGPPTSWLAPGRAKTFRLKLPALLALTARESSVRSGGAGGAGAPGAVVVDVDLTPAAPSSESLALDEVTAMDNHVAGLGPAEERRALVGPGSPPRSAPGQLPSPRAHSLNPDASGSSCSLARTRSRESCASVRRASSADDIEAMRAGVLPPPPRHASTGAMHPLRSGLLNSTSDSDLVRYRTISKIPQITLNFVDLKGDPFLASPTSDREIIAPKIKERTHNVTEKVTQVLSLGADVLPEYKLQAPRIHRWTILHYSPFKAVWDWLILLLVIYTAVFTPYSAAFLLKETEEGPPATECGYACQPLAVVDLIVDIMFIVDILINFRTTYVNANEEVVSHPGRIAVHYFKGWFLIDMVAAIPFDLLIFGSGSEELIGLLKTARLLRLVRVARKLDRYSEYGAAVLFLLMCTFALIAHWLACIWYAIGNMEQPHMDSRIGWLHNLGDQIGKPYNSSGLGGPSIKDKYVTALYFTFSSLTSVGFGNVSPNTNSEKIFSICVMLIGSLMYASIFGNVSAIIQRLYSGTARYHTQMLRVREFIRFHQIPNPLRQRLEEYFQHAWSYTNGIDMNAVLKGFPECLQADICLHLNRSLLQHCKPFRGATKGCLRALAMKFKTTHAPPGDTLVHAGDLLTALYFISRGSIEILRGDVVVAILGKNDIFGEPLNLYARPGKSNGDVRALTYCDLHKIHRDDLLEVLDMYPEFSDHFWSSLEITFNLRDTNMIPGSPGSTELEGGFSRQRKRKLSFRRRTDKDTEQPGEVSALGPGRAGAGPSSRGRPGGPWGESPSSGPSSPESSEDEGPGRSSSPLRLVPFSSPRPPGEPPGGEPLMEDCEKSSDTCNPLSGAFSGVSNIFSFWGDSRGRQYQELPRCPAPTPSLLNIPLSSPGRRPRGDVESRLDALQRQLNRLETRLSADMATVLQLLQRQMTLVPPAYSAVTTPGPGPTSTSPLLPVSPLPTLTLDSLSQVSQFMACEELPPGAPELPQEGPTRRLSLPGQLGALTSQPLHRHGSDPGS
National Institutes of Environmental Health Sciences [NIEHS]
National Toxicology Program [NTP]
We have developed a 1536-well cell-based assay for quantitative high throughput screening (qHTS) to determine in vitro hERG channel blockage as a measure of cardio toxicity with small molecules. This particular assay uses the U2OS cell line which is derived from human osteosarcoma.
NCGC Assay Protocol Summary:
HERG assay (FluxORTM thallium flux assay) was initially developed by Invitrogen/Molecular Probes, and then miniaturized into 1536-well plate in a homogeneous format by NCGC. This assay measures the activity of potassium channel using thallium dye (FluxOR) flux as surrogate measurement for potassium into the cells with a FDSS-7000 kinetic plate reader (Hamamatsu Corp., Hamamatsu City, Japan). The hERG ion channel is transduced into mammalian cells (U2OS) using a baculovirus (Bacmam) construct harboring the hERG K+ ion channel. So far we screened LOPAC1280 library (Sigma), the NTP collection of 1408 compounds, and the NCGC Pharmaceutical Collection (NPC), in which many well defined HERG blockers are present. The rank order potencies of many of these compounds are similar to that of other HERG assays (membrane potential, Rb+ flux, patch clamp, etc). This quick and homogeneous assay is also found to be sensitive, specific, and robust.
Using the FluxORTM thallium flux assay, the activity of potassium channel using thallium dye (FluxOR) flux as surrogate measurement for potassium into the cells was measured in the U2OS cell line transduced with hERG K+ ion channel using a baculovirus (Bacmam) using Opti-MEM medium (Invitrogen) containing 2% fetal calf serum (FCS, HyCone) following loading buffer addition, compound treatment for around 10 minutes and finally adding stimulation buffer. The assay was performed in black clear Kalypsys 1536-well plates. In the screen, Astemizole was used as positive controls. Library compounds were measured for their ability to cause hERG channel blockage in the cell line, as reflected by a decrease in fluorescence intensity, in a concentration-dependent manner. […] AC50 values were determined from concentration-response data modeled with the standard Hill equation.
qHTS protocol for hERG-U2OS cellular assay
[Step] [Parameter] [Value] [Description]
1. Day 1: Replace medium in 70-80% confluent T225 flask with 2.5 mL of hERG-BacMam virus plus 12.5 mL of phosphate buffered saline (PBS) (corresponding roughly to a multiplicity of infection ratio of 100 virus particles/cell)
2. Incubation: 4 hrs @ room Temperature in Dark
3. Reagent; Remove virus; wash once with 25 ml DPBS
4. Reagent; 35 ml culture medium
5. Incubation; 37 °C overnight
6. Day2: Reagent; 3 uL; 2000 U2OS cells/well
7. Time; 4 hr; 37 °C incubation
8. Loading buffer; 1 uL; 0.7X;
9. Incubation: 1hr @ RT in Dark.
12. Time; 10min; 37 °C incubation
13. Read fluorescence Intensity on FDSS for 10 Sec with 1 sec interval
14. Reagent; 1 uL; stimulation buffer
15. Read fluorescence Intensity on FDSS for 2 min with 1 sec interval
16. Detection; Fluorescence Intensity; FDSS
In general terms: Quantitative high-throughput screening tests each substance at several concentrations.
Regarding `CCOC(=O)c1c[nH]c2cc(OCC(C)C)c(OCC(C)C)cc2c1=O`, the Potency result is “inactive”.

Take `c1ccc2c(c1)Sc1ccccc1N2CCN1CCCC1`: the Potency is 15.8 µM (active).

As to `CCN1C(=O)NC(c2ccccc2)C1=O` (stereo not given), the Potency entry was “inactive”.

For `CC1CCC(NC(=O)N(CCCl)N=O)CC1` (stereo not given), the Potency entry was “inactive”.

Consider `C/C=C/C=C/C(=O)O`, for which the Potency entry is “inactive”.

Turning to `CO[C@H]1C[C@H](O[C@@H]2/C(C)=C/C[C@@H]3C[C@@H](C[C@]4(CC[C@H](C)[C@@H](C5CCCCC5)O4)O3)OC(=O)[C@@H]3C=C(C)/C(=N/O)[C@H]4OC/C(=C\C=C\[C@@H]2C)[C@]43O)O[C@@H](C)[C@@H]1O`, the Potency result is “inactive”.

For `NC(N)=NCC1COc2ccccc2O1` (stereo not given), the Potency entry is “inactive”.

As to `C=CCOc1ccc(CC(=O)O)cc1Cl`, the Potency entry is “inactive”.

Take `O=C(CO)[C@@H](O)[C@H](O)[C@@H](O)C(=O)O`: the Potency entry was “inactive”.

Take `O=c1n(CC2CO2)c(=O)n(CC2CO2)c(=O)n1CC1CO1` (stereo not given): the Potency entry was “inactive”.

As to `CCCCCCCCCCCC(=O)N(CCO)CCO`, the Potency entry was “inactive”.

As to `O=C1c2ccccc2C(=O)C1c1ccc(F)cc1`, the Potency result was “inactive”.

For `N#Cc1ccc2c(c1)N(CCCN1CCC(O)CC1)c1ccccc1S2`, the Potency was 14.1 µM (active).

With `C(=C\c1ccncc1)/c1ccccc1`, the Potency entry is “inactive”.

As to `C=C1[C@H](CO)[C@@H](O)C[C@@H]1n1cnc2c(=O)[nH]c(N)nc21`, the Potency result is “inactive”.

For `CC(CN1c2ccccc2Sc2cccnc21)N(C)C` (stereo not given), the Potency was 0.891 µM (active).

On to `C=N[C@@H](C(=O)N[C@@H]1C(=O)N2[C@@H]1SC(C)(C)[C@@H]2C(=O)O)c1ccccc1`, for which the Potency entry was “inactive”.

For the compound `CC(=O)N=c1sc(S(N)(=O)=O)nn1C`, the Potency entry was “inactive”.

For `O=C(O)/C=C/c1ccccc1`, the Potency result is “inactive”.

With `CN1C(=O)C[C@@H](C(=O)N[C@@H](Cc2cnc[nH]2)C(=O)N2CCC[C@H]2C(N)=O)NC1=O`, the Potency entry is “inactive”.

Consider `C[N+]1(C)[C@@H]2CC(OC(=O)C(O)(c3cccs3)c3cccs3)C[C@H]1[C@@H]1O[C@@H]12` (stereo not given in full), for which the Potency entry is “inactive”.

In the case of `O=C(O)CC/C=C\CC[C@@H]1[C@@H](N2CCCCC2)[C@@H](O)C[C@@H]1OCc1ccc(-c2ccccc2)cc1`, the Potency is 0.501 µM (active).

With `CC(C)N1CCN(c2ccc(OC[C@H]3CO[C@](Cn4cncn4)(c4ccc(Cl)cc4Cl)O3)cc2)CC1`, the Potency is 8.91 µM (active).

As to `CNCC(=O)N[C@@H](CCCN=C(N)N)C(=O)N[C@H](C(=O)N[C@@H](Cc1ccc(O)cc1)C(=O)N[C@H](C(=O)N[C@@H](Cc1cnc[nH]1)C(=O)N1CCC[C@H]1C(=O)N[C@@H](C)C(=O)O)C(C)C)C(C)C`, the Potency entry is “inactive”.

As to `CCCc1nc(C(C)(C)O)c(C(=O)OCc2oc(=O)oc2C)n1Cc1ccc(-c2ccccc2-c2nn[nH]n2)cc1`, the Potency entry was “inactive”.

On to `CN(Cc1ccccc1)Cc1ccccc1`, for which the Potency result is “inactive”.

On to `C#C[C@]1(O)CC[C@@H]2[C@H]3CCC4=CC(=O)CC[C@H]4[C@H]3C(=C)C[C@@]21CC`, for which the Potency entry is “inactive”.

As for `CC(C)(C)NCC(O)c1ccc(O)c(CO)n1` (stereo not given), the Potency result is “inactive”.

`C=C1CC[C@H](O)C/C1=C\C=C1/CCC[C@]2(C)[C@@H]([C@H](C)CCCC(C)C)CC[C@@H]12`: the Potency entry was “inactive”.

Regarding `O=c1[nH]c(=O)n([C@H]2C[C@H](O)[C@@H](CO)O2)cc1/C=C/Br`, the Potency entry was “inactive”.

Regarding `C[S+](C)CCC(N)C(=O)O` (stereo not given), the Potency result is “inactive”.

For `FC(F)(F)C(F)(F)C(F)(F)C(F)(F)C(F)(F)C(F)(F)F`, the Potency result is “inactive”.

Take `C[C@H](O)CN(C)C`: the Potency entry is “inactive”.

For the compound `CC/C=C\C/C=C\C/C=C\C/C=C\C/C=C\CCCC(=O)O`, the Potency entry is “inactive”.

As to `COc1ccc(C(=O)/C(Br)=C\C(=O)O)cc1`, the Potency entry is “inactive”.

Turning to `CN[C@H](CC(C)C)C(=O)N[C@H]1C(=O)N[C@@H](CC(N)=O)C(=O)N[C@H]2C(=O)N[C@H]3C(=O)N[C@H](C(=O)N[C@@H](C(=O)O)c4cc(O)cc(O)c4-c4cc3ccc4O)[C@H](O)c3ccc(c(Cl)c3)Oc3cc2cc(c3O[C@@H]2O[C@H](CO)[C@@H](O)[C@H](O)[C@H]2O[C@H]2C[C@](C)(N)C(O)[C@H](C)O2)Oc2ccc(cc2Cl)[C@H]1O` (stereo not given in full), the Potency result is “inactive”.

As for `O=C(O)Cc1nn(Cc2ccc(Br)cc2F)c(=O)c2ccccc12`, the Potency entry is “inactive”.

Take `CO`: the Potency result was “inactive”.

Regarding `Cc1cccc(Nc2ncccc2C(=O)O)c1C`, the Potency result is “inactive”.

Take `CCCCCCCCCCCC(=O)OCC(O)CO` (stereo not given): the Potency entry was “inactive”.

For the origin of these results see PubChem BioAssay (NCATS).
